# Assay outcomes as filed in PubChem.
# The list is not random: actives were taken first. Their share in the collection is about 1.7%.
# GLP1R inv ag = qHTS of GLP-1 Receptor Inverse Agonists (Inhibition Mode) | Glucagon-like peptide 1 receptor (Homo sapiens), P43220 | HEK293 GLP-1R CRE-luciferase, luminescence, 24 h; GLP-1R form is constitutively active | Potency, µM (series often up to 38.3 µM), for the others: top-dose activity change, negative = inhibition, most hits filed as inhibitors | 1.6% of 410,000 active | AID 624417, 2012; note: % is set by controls: 0 for no effect and ±100 for the full control effect; nearly all actives have a fitted effect of over 55% in size
# Target sequence (P43220 whole entry, looked up): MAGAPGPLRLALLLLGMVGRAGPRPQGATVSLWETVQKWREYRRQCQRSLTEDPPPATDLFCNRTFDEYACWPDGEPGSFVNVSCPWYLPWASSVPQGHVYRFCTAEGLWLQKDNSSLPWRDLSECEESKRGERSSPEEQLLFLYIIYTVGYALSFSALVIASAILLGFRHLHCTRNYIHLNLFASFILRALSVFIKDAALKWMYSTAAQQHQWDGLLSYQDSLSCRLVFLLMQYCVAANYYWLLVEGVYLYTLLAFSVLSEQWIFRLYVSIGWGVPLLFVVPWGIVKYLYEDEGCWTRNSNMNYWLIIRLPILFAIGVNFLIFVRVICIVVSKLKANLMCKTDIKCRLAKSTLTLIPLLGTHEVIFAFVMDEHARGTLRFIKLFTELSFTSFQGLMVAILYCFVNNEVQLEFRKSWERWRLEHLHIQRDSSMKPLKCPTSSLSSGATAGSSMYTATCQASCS
#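 Constitutively active GLP-1R drives a cAMP-responsive luciferase in stably transfected HEK293 cells; test compounds are added after overnight (12 h) attachment and left 24 hr, and signal loss in luminescence marks inhibition.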
# PTHR1 ag = qHTS for PTHR1 Agonists: Primary Screen; 0.075% of 410,000 active; Parathyroid hormone/parathyroid hormone-related peptide receptor (Homo sapiens), Q03431; Potency, µM (doses to about 115 µM), without a hit: at the highest dose activation, hits mostly activators; HEK293 GP2 PTHR1 cells, GloSensor cAMP luminescence, 1 h; note: nearly all actives have a fitted effect of over 55% in size
#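 HEK-293-derived GP2 cells expressing PTHR1 and a GloSensor cAMP reporter, 3,000/well, plated overnight, given luciferin plus IBMX (each 0.5 mM as added) for 1 h at 37 °C, then compound for 1 h at 37 °C. Luminescence was read after 15 min at room temperature.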
# GLP1R ag = qHTS of GLP-1 Receptor Agonists; Glucagon-like peptide 1 receptor (Homo sapiens), P43220; Potency, µM (doses to about 45.6 µM), without a hit: at the highest dose activation, most hits filed as activators; HEK293 GLP-1R CRE-luciferase, luminescence, 4-6 h; cells express a hypersensitive GLP-1R form; 0.007% of 380,000 active; note: % of control where 0% means no effect
# HEK293 tox = qHTS of GLP-1 Receptor Inverse Agonists: Cytotox Screen; HEK293 cAMP-luciferase reporter cells, luminescence, 24 h; Potency, µM (highest dose often 38.3 µM), for the others: top-dose activity change, negative = inhibition, usual class: inhibitors; 0.13% of 410,000 active;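 note: loss of luciferase light is scored as toxicity; % is set by controls: 0 for no effect and ±100 for the full control effect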
#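 MLSMR compounds, 24 hr on cells at 37 deg C/5% CO2; luminescence after luciferase reagent (12 min RT). Inhibition counted as the undesired cytotoxic outcome.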
# Starred values were filed as active, the others as inactive; i = inactive; ? = inconclusive; / = no result given; ! = not active in a repeat; [ ] = another dose, or the depositor's remark. Calls come from the whole dose curve; as a rule, active = well fitted curve in the direction sought with a large enough effect; inconclusive = small, poorly fitted or top-dose-only effect, or another doubt; inactive = no such curve, though single readings can be large; an effect the other way counts as inactive or inconclusive. Potency is the fitted concentration of half-maximal effect.
SMILES,GLP1R inv ag,PTHR1 ag,GLP1R ag,HEK293 tox
O=C(Cn1cnc2c(NCc3ccccc3)ncnc21)N1CCN(c2ccccn2)CC1,11%,i,6%,4%
Cc1ccc(C2N(c3ccc(Cl)cc3)C(=O)N3CCCN23)cc1 (stereo not given),10µM*,-10%,8%,-8%
CNC(=S)N/N=C/c1cc(Br)cc(Br)c1O,?,i,-1%,88%
COc1cc(-c2cc(C(=O)NCc3ccco3)c3ccccc3n2)cc(OC)c1OC,?,-58%,5%,?
N/C(=N\OC(=O)/C=C/c1ccccc1)c1ccccc1,-2%,-15%[57.5 µM],-4%,-1%
O=C(NCc1ccccc1)C(=O)Nc1cccc(C(=O)O)c1,4.5µM*,-12%,-6%,2%
CC(C)CNS(=O)(=O)c1ccc(CCC(=O)Nc2cc(Cl)ccc2Oc2ccccc2)cc1,13µM*,-8%,3%,4%
O=C(CCl)Nc1ccc(-c2ccccc2)cc1,10µM*,-28%,-4%,?
O=C(Nc1ccccc1C(=O)Nc1nnc(C(F)(F)F)s1)c1ccccc1,?,-40%,-6%,3.2µM*
COc1ccc(OCC(=O)c2c(O)c3ccccc3oc2=O)cc1,0%,18µM*,-8%,-1%
Cc1nc2c(C(=O)NCc3ccccc3Cl)cnn2c(C)c1Cc1c(F)cccc1Cl,14%,-48%,/,4%
Cc1ccnc(OC(C(=O)O)C(OCc2ccccc2)(c2ccccc2)c2ccc(C(F)(F)F)cc2)n1 (stereo not given),10µM*,-31%,-2%,15%
CCC(C)(C)NC(=O)C1CCN(S(=O)(=O)c2c(C)noc2/C=C/c2ccc(C)cc2)CC1,-22%,-45%,-1%,-10%
CCOc1ccc(CN2CCN(Cc3ccc4c(c3)c3ccccc3n4CC)CC2)cc1,6.3µM*,9%,/,-21%
COc1ccc2c(C)c(CC(=O)NCc3ccccc3Cl)c(=O)oc2c1OC,6%,-21%,/,3%
Cc1onc(-c2ccccc2)c1C(=O)OCC(=O)Nc1ccc(OC(F)(F)F)cc1,?,-37%,-7%,-16%
CCN(CC)CCC#CC(O)(c1ccccc1)c1ccccc1,?,i,-2%,-12%
CC(C)c1ccc(S(=O)(=O)N2CCC(C(=O)NCC3(N(C)C)CCCCC3)CC2)cc1,?,i,-1%,-13%
CCN1C(N(C)CCc2c[nH]c3ccccc23)=N[C@@H](c2cccc(C(F)(F)F)c2)C(C(=O)OC)=C1C,10µM*,-25%,-1%,-12%
Cc1ccc(Cl)cc1NC1=C/C(=N\S(=O)(=O)c2cccs2)c2ccccc2C1=O,1µM*!,-33%[57.5 µM],-11%,?
O=S(=O)(NC1c2cccc3cccc(c23)C1N1CCNCC1)c1ccccc1 (stereo not given),10µM*,i,4%,-25%
Cc1nnc(NC(=O)c2ccc3ccccc3c2)o1,11µM*,-24%[57.5 µM],2%,-18%
Nc1ccccc1C(=O)NCC1(c2ccccc2)CCCC1,3.2µM*,-23%,-4%,0%
CCN1CCN(C(=O)c2ccc(-c3nc4ccccc4s3)s2)CC1,?,-52%,20%,12%
O=c1c2c3c(sc2n(Cc2cc(=O)n4ccccc4n2)c(=O)n1-c1ccccc1)CCC3,2%,i,/,11%
SMILES,GLP1R inv ag,PTHR1 ag,GLP1R ag,HEK293 tox
COc1cccc(N2C(=O)C(CC(=O)Nc3ccc(F)cc3)N(CCC3=CCCCC3)C2=O)c1 (stereo not given),10µM*,i,/,?
COc1cc(/C=C(\C#N)c2nc3ccccc3c(=O)[nH]2)cc(OC)c1OC,-26%,i,8%,2%
CSc1cccc(NC(=S)N(CCC(C)C)C2CCN(C(C)=O)CC2)c1,?,i,9%,-1%
CSCCC(NC(=O)c1ccccc1)C(=O)N1CC=C(c2ccccc2)CC1 (stereo not given),10µM*,-27%,-3%,-22%
COc1ncnc2c1ncn2CCCNCC(c1ccccc1)c1ccccc1,-24%,-26%,7%,-8%
CC(C)CC(NC(=O)CNC(=O)C(Cc1ccc(O)cc1)NC(=O)C(CO)NC(=O)C(Cc1c[nH]c2ccccc12)NC(=O)C(Cc1cnc[nH]1)NC(=O)C1CCC(=O)N1)C(=O)NC(CCCN=C(N)N)C(=O)N1CCCC1C(=O)NCC(N)=O (stereo not given),/,/,-3%,/
Cc1ccc([C@H]2C(C(=O)O)=CC[C@@H](c3ccc(Cl)c(Cl)c3)N2S(=O)(=O)c2ccc(C)cc2)cc1,10µM*,-11%,-2%,-11%
Cc1ccc(CC#N)c(-c2c(CC#N)ccc(C)c2C)c1C,?,-27%,13%,6%
COc1cc(CN2CC(=O)N(c3ccc(C)c(Cl)c3)C2=S)cc(OC)c1OC,8.9µM*,i,12%,-19%
Cc1cc(C)nc(N/N=C/C=C/c2ccccc2)n1,?,i,-6%,11µM*
CC12CCC(=O)N1C(C(=O)Nc1nc3ccc(S(C)(=O)=O)cc3s1)CS2 (stereo not given),14%,i,4%,-4%
CCc1cccc(CC)c1NC(=S)NCCc1ccc(O)c(O)c1,?,-17%,-3%,-13%
COc1ccc(-n2ncc(C(=O)NCc3ccc4c(c3)OCO4)c2C2CCN(C(=O)OC(C)(C)C)CC2)cc1,?,-22%,/,-4%
Cc1ccc(S(=O)(=O)N(CC(O)Cn2c3ccccc3c3ccccc32)c2cccc(C(=O)NCCO)c2)cc1 (stereo not given),13µM*,i,-1%,-22%
CCOC(=O)C1=C(c2ccccc2)N=c2s/c(=C\c3cccc(O)c3)c(=O)n2C1c1cccs1 (stereo not given),11µM*,i,-1%,-10%
CN1CCN(c2ccc(NC(=O)c3ccc(-c4ccc(Cl)cc4)o3)cc2)CC1,4µM*,-15%,27%,?
CCCN(CC(=O)Nc1ccccc1C)C(=O)CCCOc1ccc(Br)cc1,8.9µM*,-23%,1%,2%
Cc1cccc(NC(=S)NCc2ccccn2)c1,?,i,0%,?
CCC(C)(C)c1ccc(CC(C)CN2C[C@@H](C)O[C@@H](C)C2)cc1 (stereo not given in full),/,/,-2%,/
O=C(NCCC1=CCCCC1)NC12CC3CC(CC(C3)C1)C2,5.6µM*,-16%[57.5 µM],-5%,16%
